# Test results taken from PubChem BioAssay (Tox21).
# Several values for one entry are separate records, joined by “and”; a condition that tells them apart may be missing. Equal entries are not always repeated. Activity calls are given as the source filed them. Where a call stands in place of a potency, no number is given. Calls come from the whole dose curve.
# Assay: qHTS assay to identify small molecule agonists of the sonic hedgehog signaling (Shh) pathway (AID 1259368); note: nearly all actives have a fitted effect of over 15% in size
# Details: NIH/3T3 Gli1-Luc reporter, luciferase, 24 h; series mostly up to 92.4 µM
# Outline: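 Hedgehog pathway agonism scored by increased firefly luciferase luminescence in 3T3Gli1-Luc cells treated 24 hr at 37 C; detection used a 30 min room-temperature reagent incubation.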
# Potency is the fitted concentration of half-maximal effect.
row,SMILES,Potency
1,N#CCCCCC#N,inactive
2,COP(=S)(OC)Oc1ccc(S(=O)(=O)N(C)C)cc1,inactive
3,N#Cc1c(Cl)c(Cl)c(Cl)c(C#N)c1Cl,673 nM (active) and 969 nM (active)
4,C[C@]12CC[C@H]3[C@@H](CCC4=CC(=O)CC[C@@H]43)[C@@H]1CC[C@@H]2O,inactive
5,COc1ccc(CO)cc1,inactive
6,CCC(=O)Nc1ccc(Cl)c(Cl)c1,inactive
7,NN=C(N)N,inactive
8,OC(c1ccc(Cl)cc1)(c1cncnc1)c1ccccc1Cl (configuration not stated),inactive
9,Cl,inactive
10,CC(C)(c1ccccc1)c1ccc(O)c(C(C)(C)c2ccccc2)c1,inactive
11,CC(C)(c1ccccc1)c1ccc(O)cc1,inactive
12,COP(=O)(NC(C)=O)SC (configuration not stated),inactive
13,COC(=O)Nc1nc2ccccc2[nH]1,inactive
14,CC(O)CN(CC(C)O)CC(C)O (configuration not stated),inactive
15,CCCCSP(=O)(SCCCC)SCCCC,inactive
16,O=P(OCCCl)(OCCCl)OCCCl,inactive
17,CCOS(=O)(=O)OCC,inactive
18,CC(C)(O)C#N,inactive
19,CS(=O)(=O)NC(=O)c1cc(Oc2ccc(C(F)(F)F)cc2Cl)ccc1[N+](=O)[O-],inactive

row,SMILES,Potency
1,Nc1ccc([N+](=O)[O-])cc1N,inactive
2,Oc1ccc(Cl)cc1Cc1ccccc1,inactive
3,CCC1(c2ccc(N)cc2)CCC(=O)NC1=O (configuration not stated),inactive
4,NC(=O)CN1CCCC1=O,inactive
5,COc1ccc(C=O)cc1OC,inactive
6,O=C(O)c1nn(Cc2ccc(Cl)cc2Cl)c2ccccc12,inactive
7,Brc1ccc(Br)cc1,inactive
8,[CH3][Sn]([Cl])([Cl])[Cl],inactive
9,O=C1C(Cl)=C(Cl)C(=O)c2ccccc21,inactive
10,N#Cc1nn(-c2c(Cl)cc(C(F)(F)F)cc2Cl)c(N)c1S(=O)C(F)(F)F (configuration not stated),inactive
11,O=S(=O)(O)C(F)(F)C(F)(F)C(F)(F)C(F)(F)C(F)(F)C(F)(F)C(F)(F)C(F)(F)F,inactive
12,CCCCOCC1CO1 (configuration not stated),inactive
13,ClCC(Cl)CCl,inactive
14,O=C1Nc2ccc(Cl)cc2C(c2ccccc2)=NC1O (configuration not stated),inactive
15,ClC(Cl)(Cl)Br,inactive
16,CC1=C(C(=O)Nc2ccccc2)SCCO1,inactive
17,CC1CC(=O)O1 (configuration not stated),inactive
18,CCOP(=O)(OCC)OCC,inactive
